Experimental findings from the supplement of paper PMC12340641 are described below.

± gives the standard deviation of the averaged measurements.

For test [1], the target named is IKZF1 (dCK*-IKZF1 fusion in HEK293FT) (UniProt Q13422). Description: inhibition of IKZF1 HTRF signal (DMSO = 0%, pomalidomide 10 uM = 100%); higher = lower IKZF1 protein level. Particulars: compound concentration: 5 uM, overnight (~20 h). An outline of the steps: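 HEK293FT cells stably expressing a dCK*-IKZF1 fusion (2000/well, 384-well) were treated overnight at 37 °C with 5 μM compound in single wells. They were then lysed 30 min at room temperature, and lysate was incubated overnight with a commercial HTRF total-IKZF1 antibody kit. The time-resolved FRET ratio (665/620 nm) was background-subtracted. Percent inhibition of IKZF1 signal was normalised per plate to vehicle (0%) and a reference degrader (100%).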
Chain of IKZF1 (dCK*-IKZF1 fusion in HEK293FT) (Q13422 whole entry, looked up, the tested form may be a part): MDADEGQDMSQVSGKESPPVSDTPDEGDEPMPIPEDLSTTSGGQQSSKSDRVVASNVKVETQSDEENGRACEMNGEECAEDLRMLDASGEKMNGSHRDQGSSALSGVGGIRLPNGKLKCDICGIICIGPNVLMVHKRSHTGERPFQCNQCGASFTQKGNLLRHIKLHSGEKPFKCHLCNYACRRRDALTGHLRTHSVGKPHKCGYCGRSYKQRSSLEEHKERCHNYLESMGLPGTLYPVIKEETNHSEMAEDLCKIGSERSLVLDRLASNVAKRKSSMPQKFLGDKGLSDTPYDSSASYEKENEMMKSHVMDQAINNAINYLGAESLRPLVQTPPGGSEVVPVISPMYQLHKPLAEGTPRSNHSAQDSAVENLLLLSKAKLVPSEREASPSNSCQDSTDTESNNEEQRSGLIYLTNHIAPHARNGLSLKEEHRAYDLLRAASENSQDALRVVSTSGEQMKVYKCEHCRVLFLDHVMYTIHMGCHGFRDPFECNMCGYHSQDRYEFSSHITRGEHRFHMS
(In general: TR-FRET usually uses a lanthanide donor and a delayed reading to cut background.)

For test [2], the system named is HEK293FT dCK*-only. Description: relative growth in counter assay (no AraC = 100%, AraC + DMSO = 0%); higher = more growth rescue independent of IKZF1. Particulars: compound concentration: 5 uM; AraC concentration: 0.3 uM; overnight pretreatment + 4 days AraC. In a few lines: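 In 384-well plates, 300 HEK293FT cells per well expressing an engineered kinase construct alone got 5 μM compound 2 h after seeding. After overnight at 37 °C, 0.3 μM nucleoside suicide substrate plus medium was applied for 4 days. Counting of Hoechst 33342-stained nuclei by imaging on day 5 was normalised per plate, with 100% for no-substrate wells and 0% for substrate plus vehicle.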

Test [3] relates to HEK293FT dCK*-IKZF1. Description: relative growth recovery (pomalidomide 10 uM = 100%, DMSO = 0%); higher = more growth rescue (IKZF1 fusion degradation). The following applies: compound concentration: 5 uM; AraC concentration: 0.3 uM; overnight pretreatment + 4 days AraC. An outline of the steps: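 HEK293FT cells stably expressing an engineered deoxycytidine kinase–IKZF1 fusion were seeded at 300 per well in 384-well plates and given 5 μM compound 2 h later. After overnight incubation at 37 °C, a nucleoside suicide substrate at 0.3 μM was added with medium for 4 days, and on day 5 Hoechst 33342-stained nuclei were counted by whole-well imaging. Growth recovery was normalised per plate between a reference degrader and vehicle, set to 100% and 0% respectively, and the values are means of duplicates run on different days.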

With `CCCCc1ccc2[nH]c(NC(=O)OC)nc2c1` [parbendazole], in test [1], the “inhibition of IKZF1 HTRF signal” value was -10.3%. For the same molecule, the “relative growth in counter assay” value in test [2] is -34.4%. Further, the relative growth recovery in test [3] was -11.7%.
On the same counts, the results for `Nc1ncn([C@@H]2O[C@H](CO)[C@@H](O)[C@H]2O)c(=O)n1` are -45.6%, -13.2% and -5.21%.
Turning to `O=C(CCCCCCC(O)=NO)Nc1ccccc1` [Vorinostat], the “inhibition of IKZF1 HTRF signal” value in test [1] is -44.5%. Besides, the “relative growth in counter assay” value in test [2] is -31.4%. The relative growth recovery in test [3] is -10.3%.
With `Oc1cc2c(cc1O)[C@@H]1c3ccc(O)c(O)c3OC[C@]1(O)C2` [Hematoxylin (Hydroxybrazilin)], the “inhibition of IKZF1 HTRF signal” value in test [1] was -6.3%. The “relative growth in counter assay” value in test [2] is -6.89%. In addition, in test [3], the relative growth recovery is -1.47%.
For the molecule `Cc1ccc(S(=O)(=O)N/N=C/c2cc(Br)ccc2O)cc1`, the “inhibition of IKZF1 HTRF signal” value in test [1] came out at 26 ± 7.3%. Moreover, the “relative growth in counter assay” value in test [2] is -14 ± 4.4%. The relative growth recovery in test [3] was 2.03 ± 2.8%.
Regarding `O=[N+]([O-])c1ccc(O)c2ncccc12`, the “inhibition of IKZF1 HTRF signal” value in test [1] was -23.9%. Moreover, the “relative growth in counter assay” value in test [2] is -14.6%. Further, the relative growth recovery in test [3] was -2.33%.
On to `CCN(CC)CCCC(C)Nc1c2ccc(Cl)cc2nc2ccc(OC)cc12` (centres undefined), for which, in test [1], the “inhibition of IKZF1 HTRF signal” value was found to be 57.3%. Besides, in test [2], the “relative growth in counter assay” value was -34.1%. In test [3], the relative growth recovery is -13.4%.
The matching figures for `CCC(=O)O[C@@H]1CC(=O)O[C@H](C)C/C=C/C=C/[C@H](O)[C@H](C)C[C@H](CC=O)[C@H](O[C@@H]2O[C@H](C)[C@@H](O[C@H]3C[C@@](C)(O)[C@@H](OC(=O)CC)[C@H](C)O3)[C@H](N(C)C)[C@H]2O)[C@H]1OC` [Midecamycin]: -31.7%, -8.86% and -1.26%.
On the same counts, the results for `CC1CC(OC(=O)C(O)c2ccccc2)CC(C)(C)C1` (centres undefined) are -11.2%, 0.99% and -2.85%.
Take `CC(C)(C#N)c1ccc(N2C(=O)OCc3cnc4ccc(-c5cnc6ccccc6c5)cc4c32)cc1`: in test [1], the “inhibition of IKZF1 HTRF signal” value was determined as 17.1%. Besides, the “relative growth in counter assay” value in test [2] turned out to be 3.56%. In addition, the relative growth recovery in test [3] is -2.14%.
The matching figures for `O=C1Nc2ccc(Cl)cc2[C@@](C#CC2CC2)(C(F)(F)F)O1` [Efavirenz]: 19.7%, 3.1% and 2.08%.
The matching figures for `CCCCOC(=O)c1ccc(N)cc1`: -30.3%, -2.73% and -0.295%.
On the same counts, the results for `CC[N+](CC)(CC)CC(=O)Nc1c(C)cccc1C` are -32.9%, -2.01% and -0.165%.
Take `CCN(CC)CCCC(C)Nc1ccnc2cc(Cl)ccc12` (centres undefined): the “inhibition of IKZF1 HTRF signal” value in test [1] was -24.3%. The “relative growth in counter assay” value in test [2] was -29.9%. Moreover, the relative growth recovery in test [3] was -9.51%.
For `COc1ccc(CCCOC(Cn2ccnc2)c2ccc(OC)cc2)cc1` (centres undefined), in test [1], the “inhibition of IKZF1 HTRF signal” value was -18.7%. Further, the “relative growth in counter assay” value in test [2] is -32.6%. Also, the relative growth recovery in test [3] is -9.78%.
On the same counts, the results for `Oc1c(Cl)cc(Cl)c2cccnc12` are -21.5%, -3.56% and -0.1%.
For the molecule `COc1ccc(CCN(C)CCc2ccc(OC)c(OC)c2)cc1OC`, the “inhibition of IKZF1 HTRF signal” value in test [1] was -8.39%. In test [2], the “relative growth in counter assay” value was determined as 5.51%. Further, in test [3], the relative growth recovery turned out to be 1.83%.
The matching figures for `NC(=O)NC(=O)Cc1ccccc1`: -29.1%, 4.08% and -2.01%.
The matching figures for `COC(=O)C1=C(C)NC(C)=C(C(=O)OC(C)(C)CN(C)CCC(c2ccccc2)c2ccccc2)C1c1cccc([N+](=O)[O-])c1` (centres undefined) [lercanidipine]: -5.35%, -6.01% and 1.64%.
On the same counts, the results for `Cc1cc(C2CCCCC2)n(O)c(=O)c1` [Ciclopirox] are 24.4%, -31.2% and -11.9%.
With `c1cc2c(cc1C1CCCCC1)c1c3n2CCNC3CCC1` (centres undefined) [tetrindole], the “inhibition of IKZF1 HTRF signal” value in test [1] was -27.2%. Besides, in test [2], the “relative growth in counter assay” value is -33%. In addition, the relative growth recovery in test [3] is -9.3%.
As for `Cc1ccccc1N=Nc1ccc(N=Nc2c(O)ccc3ccccc23)c(C)c1` [Solvent Red 24], in test [1], the “inhibition of IKZF1 HTRF signal” value came to 13.9%. The “relative growth in counter assay” value in test [2] is -1.17%. Besides, in test [3], the relative growth recovery was -0.495%.
On the same counts, the results for `CN1C(=O)CC(C)(c2ccccc2)C1=O` (centres undefined) are 19.8%, 7.33% and 3%.
On the same counts, the results for `Cc1coc2c1C(=O)C(=O)c1c-2ccc2c1CCCC2(C)C` [Tanshinone IIA (Tanshinone B)] are 18.3%, 5.29% and 0.345%.
The matching figures for `CCOC(=O)C1=C(C)NC(C)=C(C(=O)OC)C1c1cccc(Cl)c1Cl` (centres undefined): 18%, -9.69% and -1.19%.
Turning to `C[C@H]1NCc2cc(-c3ccc4c(=O)c(C(=O)O)cn(C5CC5)c4c3OC(F)F)ccc21` [Garenoxacin (Mesylate hydrate)], the “inhibition of IKZF1 HTRF signal” value in test [1] is -29%. In test [2], the “relative growth in counter assay” value is -3.04%. Besides, the relative growth recovery in test [3] was -1.59%.
The matching figures for `CC1(C)C(=O)N=C2C1=C(O)C(=O)c1ccccc12`: 80%, -34.8% and -12.4%.
As for `CSCC1CN(/N=C/c2ccc([N+](=O)[O-])o2)C(=O)O1` (centres undefined) [Nifuratel], in test [1], the “inhibition of IKZF1 HTRF signal” value is -39.4%. Besides, the “relative growth in counter assay” value in test [2] is -3.74%. Further, the relative growth recovery in test [3] is -1.79%.
The matching figures for `CC(CN(C)C)CN1c2ccccc2Sc2ccccc21` (centres undefined): -50.1%, 1.07% and -2.14%.
The matching figures for `CNCCC(Oc1ccc(C(F)(F)F)cc1)c1ccccc1` (centres undefined): -36.8%, 6.85% and 0.235%.
For `c1ccc(C(NCc2cccnc2)(c2ccccc2)c2ccccc2)cc1`, in test [1], the “inhibition of IKZF1 HTRF signal” value was -26.2%. For the same molecule, in test [2], the “relative growth in counter assay” value was 3.05%. The relative growth recovery in test [3] was -0.7%.
The matching figures for `O=C(OC)C1=C(C)NC(C)=C([N+]([O-])=O)[C@H]1[C@]2=CC=CC=C2C(F)(F)F`: -26.8%, 0.45% and -0.325%.
The matching figures for `Cc1cc(/C=C/c2ccc3cc(N(C)C)ccc3[n+]2C)c(C)n1-c1ccccc1.Cc1cc(/C=C/c2ccc3cc(N(C)C)ccc3[n+]2C)c(C)n1-c1ccccc1` [pyrvinium]: 76.3%, -34.4% and -13.1%.
